# Assays:
# [1] = biological target: Ribosomal protein S6 kinase alpha-3 (Homo sapiens) (UniProt P51812); conditions: at 1 µM
# [2] = biological target: Ribosomal protein S6 kinase alpha-3 (Homo sapiens) (UniProt P51812); conditions: at 10 µM
# [3] = biological target: Ribosomal protein S6 kinase alpha-6 (Homo sapiens) (UniProt Q9UK32); conditions: at 1 µM
# [4] = biological target: Ribosomal protein S6 kinase alpha-6 (Homo sapiens) (UniProt Q9UK32); conditions: at 10 µM
# [5] = biological target: Mitogen-activated protein kinase 14 (Homo sapiens) (UniProt Q16539); conditions: at 1 µM
# Chain of Mitogen-activated protein kinase 14 (Homo sapiens) (Q16539 whole entry): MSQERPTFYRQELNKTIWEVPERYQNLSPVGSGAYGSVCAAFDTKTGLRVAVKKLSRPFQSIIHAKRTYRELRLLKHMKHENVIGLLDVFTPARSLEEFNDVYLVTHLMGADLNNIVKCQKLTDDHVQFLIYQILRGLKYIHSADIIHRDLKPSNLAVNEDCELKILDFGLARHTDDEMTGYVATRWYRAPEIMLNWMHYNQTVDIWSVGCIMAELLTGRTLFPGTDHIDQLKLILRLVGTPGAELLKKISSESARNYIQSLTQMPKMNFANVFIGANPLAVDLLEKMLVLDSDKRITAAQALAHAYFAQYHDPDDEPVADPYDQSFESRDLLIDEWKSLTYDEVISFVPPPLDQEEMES
# [6] = biological target: Mitogen-activated protein kinase 14 (Homo sapiens) (UniProt Q16539); conditions: at 10 µM
# [7] = biological target: T1, Mitogen-activated protein kinase 12 (Homo sapiens) (UniProt P53778); conditions: at 1 µM
# T1 sequence (whole entry): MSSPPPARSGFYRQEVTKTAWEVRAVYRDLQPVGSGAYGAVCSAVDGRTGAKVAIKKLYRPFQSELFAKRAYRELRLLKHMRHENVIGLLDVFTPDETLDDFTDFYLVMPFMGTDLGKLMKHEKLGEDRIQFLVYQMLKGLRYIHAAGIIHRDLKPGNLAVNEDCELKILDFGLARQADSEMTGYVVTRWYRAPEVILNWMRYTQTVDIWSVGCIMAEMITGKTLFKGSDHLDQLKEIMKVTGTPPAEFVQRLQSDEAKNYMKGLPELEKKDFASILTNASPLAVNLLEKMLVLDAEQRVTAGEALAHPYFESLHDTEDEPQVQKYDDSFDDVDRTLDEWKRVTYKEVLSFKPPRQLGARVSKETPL
# [8] = biological target: T2, Tyrosine-protein kinase receptor TYRO3 (Homo sapiens) (UniProt Q06418); conditions: at 1 µM
# T2 sequence (whole entry): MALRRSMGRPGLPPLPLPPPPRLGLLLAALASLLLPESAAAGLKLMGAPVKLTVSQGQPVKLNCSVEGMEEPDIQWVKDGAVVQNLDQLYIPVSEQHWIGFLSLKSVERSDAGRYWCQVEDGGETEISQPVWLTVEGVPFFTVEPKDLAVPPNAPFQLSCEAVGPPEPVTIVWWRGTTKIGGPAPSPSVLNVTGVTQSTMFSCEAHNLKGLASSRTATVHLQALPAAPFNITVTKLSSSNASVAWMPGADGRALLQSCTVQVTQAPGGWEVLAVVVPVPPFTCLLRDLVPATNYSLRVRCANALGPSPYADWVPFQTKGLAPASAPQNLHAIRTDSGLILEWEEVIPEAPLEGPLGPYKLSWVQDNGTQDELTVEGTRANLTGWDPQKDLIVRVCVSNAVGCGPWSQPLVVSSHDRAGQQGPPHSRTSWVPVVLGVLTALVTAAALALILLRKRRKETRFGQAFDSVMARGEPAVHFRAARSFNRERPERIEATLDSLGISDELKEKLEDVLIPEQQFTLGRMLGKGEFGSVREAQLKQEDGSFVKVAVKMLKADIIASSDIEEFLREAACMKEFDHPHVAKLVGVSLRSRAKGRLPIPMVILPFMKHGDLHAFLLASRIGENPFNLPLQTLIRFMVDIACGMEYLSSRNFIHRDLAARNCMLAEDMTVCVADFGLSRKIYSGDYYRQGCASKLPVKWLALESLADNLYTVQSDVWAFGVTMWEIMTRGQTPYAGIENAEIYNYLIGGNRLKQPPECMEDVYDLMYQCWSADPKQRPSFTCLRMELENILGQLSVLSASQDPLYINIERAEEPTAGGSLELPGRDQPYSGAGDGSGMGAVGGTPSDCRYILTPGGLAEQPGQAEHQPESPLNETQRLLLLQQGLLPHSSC
# [9] = biological target: T2, Tyrosine-protein kinase receptor TYRO3 (Homo sapiens); conditions: at 10 µM
# [10] = biological target: Ribosomal protein S6 kinase alpha-1 (Homo sapiens) (UniProt Q15418); conditions: at 1 µM
# Chain of Ribosomal protein S6 kinase alpha-1 (Homo sapiens) (Q15418 whole entry): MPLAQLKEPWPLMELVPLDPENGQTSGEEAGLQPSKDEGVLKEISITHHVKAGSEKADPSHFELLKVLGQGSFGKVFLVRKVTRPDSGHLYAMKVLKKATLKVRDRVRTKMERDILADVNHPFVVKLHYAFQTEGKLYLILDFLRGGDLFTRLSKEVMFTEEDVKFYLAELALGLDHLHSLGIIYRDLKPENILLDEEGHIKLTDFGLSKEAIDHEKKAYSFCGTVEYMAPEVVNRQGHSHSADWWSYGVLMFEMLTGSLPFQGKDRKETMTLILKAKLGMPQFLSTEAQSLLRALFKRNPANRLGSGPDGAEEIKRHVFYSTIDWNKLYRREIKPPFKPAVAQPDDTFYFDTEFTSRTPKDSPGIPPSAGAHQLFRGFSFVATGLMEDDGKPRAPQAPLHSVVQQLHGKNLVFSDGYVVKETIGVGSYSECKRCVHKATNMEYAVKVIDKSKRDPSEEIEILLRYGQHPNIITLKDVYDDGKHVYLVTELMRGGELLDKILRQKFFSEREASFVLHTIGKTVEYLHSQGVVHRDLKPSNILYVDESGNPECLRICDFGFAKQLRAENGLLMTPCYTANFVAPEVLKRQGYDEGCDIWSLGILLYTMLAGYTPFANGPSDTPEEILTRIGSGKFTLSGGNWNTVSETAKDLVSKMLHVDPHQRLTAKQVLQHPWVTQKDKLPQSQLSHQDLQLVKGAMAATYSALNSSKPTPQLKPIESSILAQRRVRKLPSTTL
# [11] = biological target: Ribosomal protein S6 kinase alpha-2 (Homo sapiens) (UniProt Q15349); conditions: at 1 µM
# Chain of Ribosomal protein S6 kinase alpha-2 (Homo sapiens) (Q15349 whole entry): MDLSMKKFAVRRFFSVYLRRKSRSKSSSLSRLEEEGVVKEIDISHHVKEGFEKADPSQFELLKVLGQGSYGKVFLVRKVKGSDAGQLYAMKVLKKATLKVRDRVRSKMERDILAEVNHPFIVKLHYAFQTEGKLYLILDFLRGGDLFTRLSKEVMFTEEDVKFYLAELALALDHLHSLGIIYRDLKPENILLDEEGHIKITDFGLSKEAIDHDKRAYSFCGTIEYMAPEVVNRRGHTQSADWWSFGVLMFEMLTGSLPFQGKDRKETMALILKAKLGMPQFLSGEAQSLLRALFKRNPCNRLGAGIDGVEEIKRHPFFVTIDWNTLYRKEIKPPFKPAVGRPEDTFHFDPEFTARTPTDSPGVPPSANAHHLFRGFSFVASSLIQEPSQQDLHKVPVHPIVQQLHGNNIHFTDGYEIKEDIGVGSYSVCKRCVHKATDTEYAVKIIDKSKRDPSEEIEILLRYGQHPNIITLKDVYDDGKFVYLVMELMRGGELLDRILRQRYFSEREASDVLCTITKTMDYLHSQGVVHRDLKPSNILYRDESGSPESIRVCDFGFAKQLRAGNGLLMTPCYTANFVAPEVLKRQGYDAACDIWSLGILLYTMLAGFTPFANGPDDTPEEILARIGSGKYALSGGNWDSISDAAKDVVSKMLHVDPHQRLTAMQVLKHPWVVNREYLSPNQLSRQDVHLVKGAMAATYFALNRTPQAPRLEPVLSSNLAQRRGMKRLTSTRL
# [12] = biological target: Ribosomal protein S6 kinase alpha-2 (Homo sapiens) (UniProt Q15349); conditions: at 10 µM
# [13] = biological target: Mitogen-activated protein kinase 11 (Homo sapiens) (UniProt Q15759); conditions: at 1 µM
# Chain of Mitogen-activated protein kinase 11 (Homo sapiens) (Q15759 whole entry): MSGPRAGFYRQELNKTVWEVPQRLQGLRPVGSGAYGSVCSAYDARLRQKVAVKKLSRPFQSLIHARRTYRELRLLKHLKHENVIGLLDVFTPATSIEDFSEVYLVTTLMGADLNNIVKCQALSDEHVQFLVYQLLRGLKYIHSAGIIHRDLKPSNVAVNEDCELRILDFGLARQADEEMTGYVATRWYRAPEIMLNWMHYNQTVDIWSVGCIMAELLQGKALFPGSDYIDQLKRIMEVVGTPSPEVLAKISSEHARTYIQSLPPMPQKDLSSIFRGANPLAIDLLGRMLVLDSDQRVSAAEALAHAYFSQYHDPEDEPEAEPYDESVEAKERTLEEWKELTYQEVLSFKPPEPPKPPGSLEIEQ
# [14] = biological target: Mitogen-activated protein kinase 11 (Homo sapiens) (UniProt Q15759); conditions: at 10 µM
# [15] = biological target: T1, Mitogen-activated protein kinase 12 (Homo sapiens); conditions: at 10 µM
# [16] = biological target: T3, Mitogen-activated protein kinase 13 (Homo sapiens) (UniProt O15264); conditions: at 1 µM
# T3 sequence (whole entry): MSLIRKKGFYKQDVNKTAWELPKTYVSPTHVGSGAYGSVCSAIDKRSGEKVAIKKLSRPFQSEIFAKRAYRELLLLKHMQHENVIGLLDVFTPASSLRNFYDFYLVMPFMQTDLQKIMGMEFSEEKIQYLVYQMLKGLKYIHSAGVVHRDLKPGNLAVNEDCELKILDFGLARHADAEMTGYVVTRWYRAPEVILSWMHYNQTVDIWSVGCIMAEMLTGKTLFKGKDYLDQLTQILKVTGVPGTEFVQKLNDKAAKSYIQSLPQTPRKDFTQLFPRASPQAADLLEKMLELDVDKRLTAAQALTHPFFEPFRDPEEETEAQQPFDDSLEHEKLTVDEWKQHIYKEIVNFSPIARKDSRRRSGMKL
# [17] = biological target: Ribosomal protein S6 kinase alpha-1 (Homo sapiens) (UniProt Q15418); conditions: at 10 µM
# [18] = biological target: T3, Mitogen-activated protein kinase 13 (Homo sapiens); conditions: at 10 µM
# [19] = biological target: T4, Serine/threonine-protein kinase Sgk1 (Homo sapiens) (UniProt O00141); conditions: at 1 µM
# T4 sequence (whole entry): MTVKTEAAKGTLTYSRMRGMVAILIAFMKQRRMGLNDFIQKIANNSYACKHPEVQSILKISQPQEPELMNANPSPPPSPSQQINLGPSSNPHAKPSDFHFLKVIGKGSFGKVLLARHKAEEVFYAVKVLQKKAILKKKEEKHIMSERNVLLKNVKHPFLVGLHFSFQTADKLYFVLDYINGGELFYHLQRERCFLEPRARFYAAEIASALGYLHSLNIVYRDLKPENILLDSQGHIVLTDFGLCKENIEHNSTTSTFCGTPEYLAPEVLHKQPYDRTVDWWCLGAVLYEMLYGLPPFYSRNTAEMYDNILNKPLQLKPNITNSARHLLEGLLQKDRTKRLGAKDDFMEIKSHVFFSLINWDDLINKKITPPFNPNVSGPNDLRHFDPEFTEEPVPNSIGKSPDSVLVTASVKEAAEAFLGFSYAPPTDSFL
# [20] = biological target: T4, Serine/threonine-protein kinase Sgk1 (Homo sapiens); conditions: at 10 µM
# Chain of Ribosomal protein S6 kinase alpha-6 (Homo sapiens) (Q9UK32 whole entry): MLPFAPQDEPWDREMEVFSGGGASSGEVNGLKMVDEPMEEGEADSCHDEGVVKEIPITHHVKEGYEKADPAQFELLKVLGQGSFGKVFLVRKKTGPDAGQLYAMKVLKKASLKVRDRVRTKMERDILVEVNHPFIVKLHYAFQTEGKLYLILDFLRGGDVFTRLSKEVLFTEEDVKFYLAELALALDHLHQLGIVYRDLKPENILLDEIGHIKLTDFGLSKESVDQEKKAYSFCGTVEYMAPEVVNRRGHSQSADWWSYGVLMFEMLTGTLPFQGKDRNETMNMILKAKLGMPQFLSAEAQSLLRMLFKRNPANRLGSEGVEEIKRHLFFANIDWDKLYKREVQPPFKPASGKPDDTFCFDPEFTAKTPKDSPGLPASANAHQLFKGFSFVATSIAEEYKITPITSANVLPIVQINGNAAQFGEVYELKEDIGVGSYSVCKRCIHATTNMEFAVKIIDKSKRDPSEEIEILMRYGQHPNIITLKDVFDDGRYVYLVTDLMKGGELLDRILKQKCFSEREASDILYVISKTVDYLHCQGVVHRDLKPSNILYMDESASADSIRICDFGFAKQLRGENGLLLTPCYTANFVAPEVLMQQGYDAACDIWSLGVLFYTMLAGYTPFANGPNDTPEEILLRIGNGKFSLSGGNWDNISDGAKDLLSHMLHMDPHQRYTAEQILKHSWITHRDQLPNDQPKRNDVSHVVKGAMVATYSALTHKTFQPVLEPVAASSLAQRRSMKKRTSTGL
# Chain of Ribosomal protein S6 kinase alpha-3 (Homo sapiens) (P51812 whole entry): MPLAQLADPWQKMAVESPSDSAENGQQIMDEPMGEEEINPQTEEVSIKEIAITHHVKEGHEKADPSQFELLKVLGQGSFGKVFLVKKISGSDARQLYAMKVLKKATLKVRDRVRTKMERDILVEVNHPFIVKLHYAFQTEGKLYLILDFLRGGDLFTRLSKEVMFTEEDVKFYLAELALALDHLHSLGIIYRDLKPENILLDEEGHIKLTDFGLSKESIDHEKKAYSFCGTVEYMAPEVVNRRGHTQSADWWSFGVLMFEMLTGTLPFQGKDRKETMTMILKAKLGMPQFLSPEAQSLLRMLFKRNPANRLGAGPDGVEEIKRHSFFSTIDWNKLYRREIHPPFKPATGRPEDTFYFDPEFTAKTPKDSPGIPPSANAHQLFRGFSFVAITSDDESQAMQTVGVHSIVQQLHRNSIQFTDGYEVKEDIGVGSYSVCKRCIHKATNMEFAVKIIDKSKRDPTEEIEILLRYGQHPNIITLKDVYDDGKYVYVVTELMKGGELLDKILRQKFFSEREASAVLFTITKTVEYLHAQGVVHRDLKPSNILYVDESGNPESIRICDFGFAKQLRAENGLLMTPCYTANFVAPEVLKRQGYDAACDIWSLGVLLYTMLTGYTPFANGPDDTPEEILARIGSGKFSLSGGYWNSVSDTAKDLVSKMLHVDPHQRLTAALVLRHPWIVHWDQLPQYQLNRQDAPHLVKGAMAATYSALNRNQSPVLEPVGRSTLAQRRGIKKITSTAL
compound,measurement,setting,value
N/C(=N\[N+](=O)[O-])N/N=C\c1ccc(-c2cccc([N+](=O)[O-])c2)o1,residual activity,[1],43%
same,residual activity,[2],52%
same,residual activity,[3],93%
same,residual activity,[4],96%
same,residual activity,[5],81%
same,residual activity,[6],91%
COc1cc2c(cc1OC)-c1n[nH]c(Nc3cccc(F)c3)c1C2,residual activity,[7],100%
CC(C)(C)c1cc(C=C(C#N)C#N)cc(Br)c1O,residual activity,[8],112%
same,residual activity,[9],104%
same,residual activity,[10],111%
same,residual activity,[1],100%
same,residual activity,[2],78%
same,residual activity,[11],106%
same,residual activity,[12],82%
same,residual activity,[3],98%
same,residual activity,[4],106%
same,residual activity,[5],107%
same,residual activity,[6],112%
same,residual activity,[13],110%
same,residual activity,[14],101%
same,residual activity,[7],107%
same,residual activity,[15],110%
same,residual activity,[16],101%
COc1ccc2c(c1)/C(=C/c1cnc[nH]1)C(=O)N2,residual activity,[8],97%
same,residual activity,[9],73%
same,residual activity,[10],60%
same,residual activity,[17],17%
same,residual activity,[11],30%
same,residual activity,[12],4%
same,residual activity,[3],53%
same,residual activity,[4],12%
NC(=O)Nc1sc(-c2ccc(F)cc2)cc1C(N)=O,residual activity,[7],90%
same,residual activity,[15],82%
O=C(CCCc1ccc(-c2ccccc2F)cc1)Nc1ccc(O)cc1,residual activity,[7],101%
same,residual activity,[15],100%
O=C1Nc2ccc3ncsc3c2/C1=C/c1c[nH]cn1,residual activity,[8],56%
same,residual activity,[9],45%
same,residual activity,[10],28%
same,residual activity,[17],4%
same,residual activity,[1],18%
same,residual activity,[2],1%
same,residual activity,[11],5%
same,residual activity,[12],-1%
same,residual activity,[3],14%
same,residual activity,[4],2%
same,residual activity,[5],80%
same,residual activity,[6],74%
same,residual activity,[13],71%
same,residual activity,[14],35%
same,residual activity,[7],50%
same,residual activity,[15],16%
same,residual activity,[16],62%
same,residual activity,[18],24%
same,residual activity,[19],31%
same,residual activity,[20],7%
O=C1c2ccccc2-c2nc3nnnn3nc21,residual activity,[8],106%
same,residual activity,[9],114%
same,residual activity,[10],109%
same,residual activity,[17],103%
same,residual activity,[1],67%
same,residual activity,[2],53%
same,residual activity,[11],120%
same,residual activity,[12],106%
same,residual activity,[5],111%
same,residual activity,[6],112%
same,residual activity,[13],102%
same,residual activity,[14],104%
same,residual activity,[7],130%
same,residual activity,[15],117%
same,residual activity,[16],119%
same,residual activity,[18],101%
same,residual activity,[19],146%
same,residual activity,[20],71%
CCN(CC)CCCCN1c2ccccc2Oc2ccc(Cl)cc21,residual activity,[7],131%
same,residual activity,[15],100%
COc1cc2ncnc(Nc3cccc(Cl)c3)c2cc1OC,residual activity,[7],116%
same,residual activity,[15],103%
CCCCc1c(-c2ccc(OC)cc2)[nH]c2nccnc12,residual activity,[7],103%
same,residual activity,[15],112%
